Data on 18 molecules can be found in PubChem BioAssay.

Active and inactive are the calls of the source.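 How the source made its calls: active means normalized viability below 100% at a tested concentration; inactive means the rest.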

The first experiment is described as follows: drug combination growth inhibition, ovarian cancer – cell-based, oncology-focused library, rucaparib conditional, profiling panel (AID 1508598). The settings on record: patient-derived ovarian cancer cells, CellTiter-Glo viability, 144 h; at 1.25 µM; OCI-C5x cells; with rucaparib 10 µM; stronger effect = lower value; 100% = cells with rucaparib alone. For orientation: Cellular ATP, detected with luciferase, serves as a proxy for viable cell number.
Take `CC(=O)O[C@H]1C(=O)[C@@]2(C)C([C@H](OC(=O)c3ccccc3)[C@]3(O)C[C@H](OC(=O)[C@H](O)[C@@H](NC(=O)c4ccccc4)c4ccccc4)C(C)=C1C3(C)C)[C@]1(OC(C)=O)CO[C@@H]1C[C@H]2O` (stereo not given in full): the viability (commonly a read-out of living cells in per cent, often relative to untreated cells) is 30% (active).

In the case of `CO[C@H]1C[C@H]2CC[C@@H](C)[C@@](O)(O2)C(=O)C(=O)N2CCCC[C@H]2C(=O)O[C@H]([C@H](C)C[C@@H]2CC[C@H](OC(=O)C(C)(CO)CO)[C@H](OC)C2)CC(=O)[C@H](C)/C=C(\C)[C@@H](O)[C@@H](OC)C(=O)[C@H](C)C[C@H](C)/C=C/C=C/C=C/1C`, the viability is 100% (inactive). Still for that read-out and setting: as for `CO[C@H]1/C=C\C=C(\C)C(=O)NC2=CC(=O)C(NCCN(C)C)=C(C[C@@H](C)C[C@H](OC)[C@H](O)[C@@H](C)/C=C(\C)[C@@H]1OC(N)=O)C2=O`, the figure is 7.91% (active); as for `CC(C)(C(=O)NCC(F)(F)C(F)(F)F)C(=O)N[C@H]1C(=O)Nc2ccccc2-c2ccccc21`, 114% (inactive); as for `CC1(C)O[C@@H]2C[C@H]3[C@@H]4CCC5=CC(=O)C=C[C@]5(C)[C@]4(F)[C@H](O)C[C@]3(C)[C@@]2(C(=O)CO)O1`, 109% (inactive).

The experiment is the same for the next values; noted with them: patient-derived ovarian cancer cells, CellTiter-Glo viability, 144 h; at 1.25 µM; OCI-C5x cells; without rucaparib; stronger effect = lower value.
As to `N[C@@H]1CCCN(c2c(/C=C3\SC(=O)NC3=O)cccc2-c2ccccc2)C1`, the viability was 103% (inactive). Same read-out and setting: in the case of `C[C@@H]1C[C@H]2[C@@H]3CCC4=CC(=O)C=C[C@]4(C)[C@]3(F)[C@H](O)C[C@]2(C)[C@]1(O)C(=O)CO` it was 116% (inactive); in that of `Cc1cc2c(C(=O)NC[C@H](C)c3ccccc3)c(O)c(O)cc2c(O)c1-c1c(C)cc2c(C(=O)NC[C@H](C)c3ccccc3)c(O)c(O)cc2c1O`, 106% (inactive); in that of `Nc1nc(F)nc2c1ncn2[C@H]1O[C@H](CO)[C@@H](O)[C@@H]1O`, 82.4% (active).

Consider `COc1cccc2c1C(=O)c1c(O)c3c(c(O)c1C2=O)C[C@@](O)(C(=O)CO)C[C@H]3O[C@H]1C[C@H](N)[C@@H](O)[C@H](C)O1`, for which the viability is 31.1% (active). Consider `C=C1/C(=C/C=C2\CCC[C@@]3(C)[C@H]2CC[C@H]3[C@H](C)/C=C/[C@@H](C)C(C)C)C[C@H](O)C[C@@H]1O`, for which the viability is 102% (inactive).

In the case of `CO[C@H]1C[C@H]2CC[C@@H](C)[C@@](O)(O2)C(=O)C(=O)N2CCCC[C@H]2C(=O)O[C@H]([C@H](C)C[C@@H]2CC[C@H](OP(C)(C)=O)[C@H](OC)C2)CC(=O)[C@H](C)/C=C(\C)[C@@H](O)[C@@H](OC)C(=O)[C@H](C)C[C@H](C)/C=C/C=C/C=C/1C`, the viability is 94.5% (active). In the case of `C=CCNC1=C2C[C@@H](C)C[C@H](OC)[C@H](O)[C@@H](C)/C=C(\C)[C@H](OC(N)=O)[C@@H](OC)/C=C\C=C(\C)C(=O)NC(=CC1=O)C2=O`, the viability is 27.2% (active).

On to `CC[C@]1(O)C[C@@H]2CN(CCc3c([nH]c4ccccc34)[C@@](C(=O)OC)(c3cc4c(cc3OC)N(C=O)[C@@H]3C45CCN4CC=C[C@](CC)([C@H]45)[C@H](OC(C)=O)[C@]3(O)C(=O)OC)C2)C1` (stereo not given in full), for which the viability is 21.4% (active). Still for that read-out and setting: in the case of `COc1cccc2c1C(=O)c1c(O)c3c(c(O)c1C2=O)C[C@@](O)(C(C)=O)C[C@H]3O[C@H]1C[C@H](N)[C@H](O)[C@H](C)O1` it was 1.21% (active); in that of `CCOc1ccc(Cc2cc([C@@H]3O[C@H](CO)[C@@H](O)[C@H](O)[C@@H]3O)ccc2Cl)cc1`, 118% (inactive); in that of `CC(=O)[C@]1(O)Cc2c(O)c3c(c(O)c2[C@H](O[C@H]2C[C@H](N)[C@H](O)[C@H](C)O2)C1)C(=O)c1ccccc1C3=O`, 1.48% (active).

Consider `CCC1=CC2CN(C1)Cc1c([nH]c3ccccc13)[C@@](C(=O)OC)(c1cc3c(cc1OC)N(C)[C@H]1[C@@](O)(C(=O)OC)[C@H](OC(C)=O)[C@]4(CC)C=CCN5CC[C@@]31[C@H]54)C2` (stereo not given in full), for which the viability is 21.7% (active). For `CC(=O)O[C@H]1C(=O)[C@@]2(C)C([C@H](OC(=O)c3ccccc3)[C@]3(O)C[C@H](OC(=O)[C@H](O)[C@@H](NC(=O)c4ccccc4)c4ccccc4)C(C)=C1C3(C)C)[C@]1(OC(C)=O)CO[C@@H]1C[C@H]2O` (stereo not given in full), the viability is 32.8% (active). The same measure, in the same setting: in the case of `CO[C@H]1C[C@H]2CC[C@@H](C)[C@@](O)(O2)C(=O)C(=O)N2CCCC[C@H]2C(=O)O[C@H]([C@H](C)C[C@@H]2CC[C@H](OC(=O)C(C)(CO)CO)[C@H](OC)C2)CC(=O)[C@H](C)/C=C(\C)[C@@H](O)[C@@H](OC)C(=O)[C@H](C)C[C@H](C)/C=C/C=C/C=C/1C` it was 95.8% (active).
